Source: PubChem BioAssay AID1159580 (chemical genetic matrix, 2015)
Where “and” joins values, the source holds several entries; their conditions need not be identical. Identical values can stand only once. Out of some 5,500 compounds screened, about 2,000 (36%) were called active. Roughly 18% stayed inconclusive and do not appear here. Rule as the data show it: active = normalized growth mostly below about 0.91 (no sharp cut-off); inconclusive = no clear call, values can overlap the other calls; inactive = mostly above about 0.92. The list shows a part of the results.

Test: chemical genetic growth profiling, strain panel (AID 1159580);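 also: tested at 20 µM; growth read once vehicle control cultures reached saturation at 30 °C; 1 = growth at the plate median or of vehicle wells; lower values mean less growth of the strain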
Details: S. cerevisiae deletion strains, growth OD

Measured: normalized growth

O=C(O)CCCCC1SCC2NC(=O)NC21 (stereo not drawn)
inactive: locus YAL013W, strain DEP1, active compounds read low 1.02 | locus YAL021C, strain ccr4, active compounds read low 0.999 | locus YAL026C, strain drs2, active compounds read low 0.994 | locus YAL030W, strain snc1, active compounds read low 0.995 | locus YBL061C, strain skt5, active compounds read low 0.989 | locus YBR009C, strain hhf1, active compounds read low 0.997 | locus YBR021W, strain FUR4, active compounds read low 0.977 | locus YBR023C, strain chs3, active compounds read low 0.979 | locus YBR171W, strain sec66, active compounds read low 0.996 | locus YBR229C, strain ROT2, active compounds read low 1 | locus YBR231C, strain swc5, active compounds read low 0.998 | locus YBR279W, strain paf1, active compounds read low 0.997 | locus YCL011C, strain gbp2, active compounds read low 0.995 | locus YCL016C, strain dcc1, active compounds read low 0.995 | locus YCL029C, strain bik1, active compounds read low 0.998 | locus YCL061C, strain MRC1, active compounds read low 1 | locus YCL069W, strain vba3, active compounds read low 0.97 | locus YCR088W, strain abp1, active compounds read low 0.981 | locus YDL005C, strain med2, active compounds read low 0.98 | locus YDL035C, strain GPR1, active compounds read low 0.996 | locus YDL040C, strain nat1, active compounds read low 1 | locus YDL074C, strain BRE1, active compounds read low 1.01 | locus YDL101C, strain DUN1, active compounds read low 0.989 | locus YDL134C, strain PPH21, active compounds read low 1 | locus YDL185W, strain tfp1, active compounds read low 0.997 | locus YDL192W, strain arf1, active compounds read low 1.01 | locus YDR001C, strain nth1, active compounds read low 0.985 | locus YDR069C, strain doa4, active compounds read low 0.973 | locus YDR101C, strain arx1, active compounds read low 0.98 | locus YDR137W, strain rgp1, active compounds read low 0.983 | locus YDR150W, strain NUM1, active compounds read low 1.02 | locus YDR159W, strain sac3, active compounds read low 1.02 | locus YDR162C, strain NBP2, active compounds read low 1.01 | locus YDR195W, strain ref2 1.01 | locus YDR297W, strain sur2, active compounds read low 0.996 | locus YDR318W, strain mcm21, active compounds read low 1 | locus YDR334W, strain swr1, active compounds read low 0.984 | locus YDR335W, strain msn5, active compounds read low 0.986 | locus YDR388W, active compounds read low 1 | locus YDR392W, strain spt3, active compounds read low 0.996 | locus YDR502C, strain sam2, active compounds read low 0.994 | locus YEL003W, strain gim4, active compounds read low 0.984 | locus YEL037C, strain rad23, active compounds read low 0.992 | locus YEL061C, strain CIN8 (second series), active compounds read low 1 | locus YEL061C, strain CIN8, active compounds read low 1.02 | locus YER015W, strain faa2, active compounds read low 0.979 | locus YER016W, strain bim1, active compounds read low 0.988 | locus YER110C, active compounds read low 1 | locus YER111C, strain swi4, active compounds read low 1 | locus YER155C, strain BEM2 (second series), active compounds read low 0.985 | locus YER155C, strain BEM2, active compounds read low 0.999 | locus YER167W, strain BCK2, active compounds read low 1 | locus YFR010W, strain ubp6, active compounds read low 0.995 | locus YGL078C, strain dbp3, active compounds read low 0.99 | locus YGL086W, strain mad1, active compounds read low 0.993 | locus YGL167C, strain pmr1, active compounds read low 0.99 | locus YGL173C, strain kem1, active compounds read low 0.985 | locus YGL227W, strain vid30, active compounds read low 1 | locus YGL240W, strain doc1, active compounds read low 0.985 | locus YGL248W, strain PDE1, active compounds read low 1 | locus YGL253W, strain hxk2, active compounds read low 0.985 | locus YGR078C, strain PAC10, active compounds read low 1.05 | locus YGR135W, strain pre9, active compounds read low 0.999 | locus YGR252W, strain gcn5, active compounds read low 0.944 | locus YHR013C, strain ard1, active compounds read low 0.988 | locus YHR027C, strain rpn1, active compounds read low 0.989 | locus YHR030C, strain SLT2, active compounds read low 1.02 and 1.01 | locus YHR079C, strain IRE1 (second series), active compounds read low 1.02 | locus YHR079C, strain IRE1, active compounds read low 1.01 | locus YHR094C, strain hxt1, active compounds read low 1 | locus YHR129C, strain ARP1, active compounds read low 1.01 | locus YHR142W, strain chs7, active compounds read low 0.982 | locus YHR200W, strain rpn10, active compounds read low 0.996 | locus YIL066C, strain RNR3, active compounds read low 1.01 | locus YIL073C, strain SPO22, active compounds read low 1.02 | locus YIL125W, strain kgd1, active compounds read low 0.987 | locus YIR030C, strain dcg1, active compounds read low 1.01 | locus YJL092W, strain hpr5, active compounds read low 0.986 | locus YJL095W, strain BCK1 (second series), active compounds read low 0.998 | locus YJL095W, strain BCK1, active compounds read low 1.02 and 1 | locus YJL115W, strain asf1, active compounds read low 0.996 | locus YJL129C, strain trk1, active compounds read low 0.954 | locus YJL134W, strain LCB3, active compounds read low 1.01 | locus YJL154C, strain vps35, active compounds read low 0.994 | locus YJL164C, strain tpk1, active compounds read low 1 | locus YJL166W, strain qcr8, active compounds read low 0.965 | locus YJL168C, strain set2, active compounds read low 0.993 | locus YJL187C, strain SWE1 (second series), active compounds read low 1
